# Laboratory results published in PubChem BioAssay (Tox21).
# Results filed as inconclusive are left out. A call without a number means that no potency is given here. Unmarked numbers belong to inactive results. Calls of active or inactive are those of the source. Calls come from the whole dose curve.
# Assay: Nuclear factor erythroid 2-related factor 2/antioxidant responsive element (Nrf2/ARE) small molecule agonists: luciferase reporter gene qHTS assay in human keratinocytes (AID 1919969); note: nearly all actives have a fitted effect of over 35% in size
# Conditions: KeratinoSens HaCaT ARE-luciferase, luminescence, 24 h; series mostly up to 92.4 µM
# Text: National Center for Advancing Translational Sciences [NCATS]
# Division of Preclinical Innovation [DPI]
# U.S. Environmental Protection Agency [EPA]
# National Institutes of Environmental Health Sciences [NIEHS]
# National Toxicology Program [NTP]
# U.S. Food and Drug Administration [FDA]
# Oxidative stress has been implicated in the pathogenesis of a variety of diseases ranging from cancer to neurodegeneration. The antioxidant response element (ARE) signaling pathway plays an important role in the amelioration of oxidative stress. The KeratinoSens (Givaudan, Switzerland) is an in vitro test method which quantifies luciferase induction as a measure of activation of Keap1-Nrf2-antioxidationt/electrophile response element (ARE) dependant pathway in HaCaT human keratinocytes stably transfected with a selectable plasmid. The KeratinoSens assay is a cell-based assay with a reporter cell line to detect potential skin sensitizers by their ability to induce the Nrf2/ARE-response. The activation of the report gene under culture conditions can be detected by ONE-Glo Luciferase Assay System (Promega, Madison, WI). This cell line has been used to screen the Tox21 10K compound library to identify agonists that induce oxidative stress. The cytotoxicity of the Tox21 compound library against the KS-ARE cell line was tested in parallel by measuring the cell viability using CellTiter- Fluor assay system (Promega, Madison, WI) in the same wells.
# HaCaT derived cell line KeratinoSens were dispensed at 1,500 cells/5uL/well in 1536-well white wall/solid bottom plates using a Multidrop Combi (ThermoFisher Scientific, Waltham, MA) dispenser. After the assay plates were incubated at 37 C/5% CO2 for 5 h, 23 nL of compounds dissolved in DMSO, positive controls or DMSO only was transferred to the assay plate by a pintool workstation (Kalypsys, San Diego, CA). The plates were incubated at 37 C/5% CO2 for 23 h, followed by addition of 1uL/well of CellTiter-Fluor reagent into the assay plates using a Flying Reagent Dispenser (Aurora Discovery, San Diego, CA) for cell viability readout that measures cytotoxicity. After 1 h incubation at 37 C/5% CO2 the fluorescence intensity was measured using a ViewLux (PerkinElmer, Shelton, CT) plate reader. Then 4uL/well of One-Glo were added using a Flying Reagent Dispenser. After the plates were incubated at room temperature for 30 min, the luminescence intensity in the assay plates was measured using ViewLux plate reader.
# Potency is the fitted concentration of half-maximal effect.
SMILES,Potency,"activity, positive = activation"
CCC(C)COC(=O)CC(C)C (stereo not given),inactive,–
COc1ccc(CCN(C)CCCC(C#N)(c2cc(OC)c(OC)c(OC)c2)C(C)C)cc1OC (stereo not given),inactive,–
O=C(Nc1cccc2c(=O)cc(-c3nn[nH]n3)oc12)c1ccc(OCCCCc2ccccc2)cc1,inactive,–
CN1CCN(C2=Nc3ccccc3Oc3ccc(Cl)cc32)CC1,inactive,–
CC(C(=O)O)c1ccc(-c2ccccc2)c(F)c1 (stereo not given),inactive,–
CCCC(=O)OC(=O)CCC,inactive,–
CCOC(=O)c1c(N)sc2c1CCN(Cc1ccccc1)C2,inactive,–
O=C1Nc2cc(Cl)ccc2Oc2ccccc21,inactive,–
Cc1cc(C(C)(C)C)c(O)c(C)c1Cn1c(=O)n(Cc2c(C)cc(C(C)(C)C)c(O)c2C)c(=O)n(Cc2c(C)cc(C(C)(C)C)c(O)c2C)c1=O,inactive,–
Nc1[nH]c(=O)ncc1F,inactive,–
COc1c(N2CCNC(C)C2)c(F)cc2c(=O)c(C(=O)O)cn(C3CC3)c12 (stereo not given),inactive,–
COC(=O)N/N=C/c1c[n+]([O-])c2ccccc2[n+]1[O-],inactive,–
CC(C)(C)c1cc(CCC(=O)NN)cc(C(C)(C)C)c1O,inactive,–
C[C@H]1O[C@@H](n2cc(F)c(=O)[nH]c2=O)[C@H](O)[C@@H]1O,inactive,–
c1ccc(C[P+](c2ccccc2)(c2ccccc2)c2ccccc2)cc1,inactive,–
CCCCCCCCCCC(=O)O,inactive,–
O=C(O)c1cc(O)c2ccccc2c1O,1.72 µM (active),–
Cc1ccc(=O)n(-c2ccccc2)c1,inactive,–
CCOc1ccc([N+](=O)[O-])cc1,inactive,–
N=C1C=CC(=C(c2ccc(N)cc2)c2ccc(N)cc2)C=C1,61.1 µM (active),–

SMILES,Potency,"activity, positive = activation"
CCC(=O)Nc1ccc(O)cc1,inactive,–
N=C1N=C(N)c2ccccc21,27.3 µM (active),–
Cc1nc(C2CCCCC2)c(-c2ccc(S(N)(=O)=O)c(F)c2)o1,inactive,–
Cc1ccc(C=O)s1,68.6 µM (active),–
O=C(O)c1cccc(N(Cc2cccnc2)c2ccc(OC(F)F)c(OC(F)F)c2)c1,inactive,–
COc1ccc(OC)c(OC)c1,inactive,–
O=C(O)c1ccc(Cl)cc1Cl,inactive,–
CN(C)CCc1c[nH]c2ccc(CS(=O)(=O)N3CCCC3)cc12,inactive,–
CCC(C)c1nccnc1OC (stereo not given),inactive,–
CCCC(C)C,inactive,–
NC(=O)CC[C@@H]1NC(=O)[C@H](Cc2ccccc2)NC(=O)[C@H](Cc2ccc(O)cc2)NC(=O)CCSSC[C@@H](C(=O)N2CCC[C@H]2C(=O)N[C@@H](CCCN=C(N)N)C(=O)NCC(N)=O)NC(=O)[C@H](CC(N)=O)NC1=O,inactive,–
COc1cccc(-c2ccc(/C=C\CN3CCCCCC3)cc2Cl)c1,inactive,–
O=P(O)(O)C(O)(Cc1cccnc1)P(=O)(O)O,inactive,–
CCCCCCC(CO)CCCC (stereo not given),inactive,–
NCC[C@H](O)C(=O)N[C@@H]1C[C@H](N)[C@@H](O[C@H]2O[C@H](CN)[C@@H](O)[C@H](O)[C@H]2O)[C@H](O)[C@H]1O[C@H]1O[C@H](CO)[C@@H](O)[C@H](N)[C@H]1O,–,1.57% [at 0.349 µM]
O=C1CC2(CCCC2)CC(=O)N1,inactive,–
O=C(NCCCN1CCOCC1)c1ccc(Cl)cc1,inactive,–
Cc1cc(C)c(O)c(C(C)(C)C)c1,inactive,–
C#C[C@]1(OC(C)=O)CC[C@H]2[C@@H]3CCC4=C[C@@H](OC(C)=O)CC[C@@H]4[C@H]3CC[C@@]21C,inactive,–
COc1cc(-c2nc(NC(=O)c3cc4cc(C)cc(C)c4n3CC(=O)O)sc2CCC2CCCCC2)c(OC)cc1Cl,12.5 µM (active),–
